From PubChem BioAssay (NCI) come the findings set out here.

The nature of test [1]: NCI Yeast Anticancer Drug Screen. Data for the rad50 strain (AID 155).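 Note: 0% = growth of vehicle-only cultures of the same strain.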 The following applies: S. cerevisiae rad50 strain growth inhibition; at 50.0 µM; active compounds read high. In outline: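 Cells are treated with compound, grown, and their growth is then scored against vehicle-only cultures of the same repair-deficient yeast strain.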
Test [2] in a line: NCI Yeast Anticancer Drug Screen. Data for the mec2-1 strain (AID 157). The following applies: S. cerevisiae mec2-1 strain, at 50.0 µM, active compounds read high. In outline: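 Yeast mec2-1 mutant treated with compound. Readout: growth inhibition vs vehicle controls.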
Test [3] in a line: NCI Yeast Anticancer Drug Screen. Data for the sgs1 mgt1 strain (AID 161).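 Note: 0% = growth of cultures given vehicle only.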 The following applies: S. cerevisiae sgs1 mgt1 strain, at 50.0 µM, active compounds read high. The method, boiled down:
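Test agents were incubated with a DNA-repair-mutant yeast strain. Growth was then read and compared against vehicle-treated controls.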

The nature of test [4]: NCI Yeast Anticancer Drug Screen. Data for the cln2 rad14 strain (AID 165).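 Note: 0% = growth equal to vehicle treated cultures.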 The following applies: S. cerevisiae cln2 rad14 strain, at 50.0 µM, active compounds read high. The method, boiled down:
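cln2 rad14 yeast strain; compound exposure; growth inhibition read vs vehicle controls.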

The nature of test [5]: NCI Yeast Anticancer Drug Screen. Data for the bub3 strain (AID 167). The conditions noted are these: S. cerevisiae bub3 mutant strain, at 50.0 µM, active compounds read high. In outline:
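Part of a panel of yeast mutants defective in DNA damage repair or cell cycle regulation. Each strain is grown with compound, and inhibition is calculated relative to solvent-treated cultures.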

Test [6] is described as follows: NCI Yeast Anticancer Drug Screen. Data for the mlh1 rad18 strain (AID 175). The following applies: S. cerevisiae mlh1 rad18 strain growth inhibition; at 50.0 µM; active compounds read high. The method, boiled down:
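Yeast w/ defined DNA-repair lesions; compound exposure; growth vs vehicle controls → % inhibition.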

SMILES strings stand for the structures. Compounds without any hit were thinned out: in the full panel of roughly 79,000, 15% have a hit. Values without a mark were called inactive. Activity calls are given as the source filed them. Cut-off read from the data, not from the text of the source: active = growth inhibition above about 70%; inactive = the rest.

As to `O=C(N(CCc1ccc(O)cc1)Cc1ccc2c(c1)OCO2)C(F)(F)F`, the growth inhibition in test [1] is 98% (active); in test [2], 96.8% (active); in test [3], 92.4% (active); in test [4], 92.4% (active); in test [5], 97.2% (active); in test [6] it was 98.6% (active).

In the case of `Cc1c(O)c2ccccc2n(C)c1=O`, the growth inhibition in test [1] is -9.45%; in test [2], -12.4%; in test [3] it was -15.7%; in test [4], -6.1%; in test [5], 3.85%; in test [6], -6.8%.

For the compound `CSC1=Nc2ccccc2N(C)c2c1c(-c1ccccc1)nn2C`, the growth inhibition in test [1] is 34.8%; in test [2], 32.1%; in test [3], 28.8%; in test [4], 28.6%; in test [5] it was 43%; in test [6], 21.6%.

Take `COc1ccccc1/C=C/C(=O)c1ccccc(=O)c1O`: the growth inhibition is -9% in test [1]; -5.05% in test [2]; -4.35% in test [3]; -23.4% in test [4]; -1.05% in test [5]; -11.2% in test [6].

Take `COc1cc2c(cc1OC)C1(CCBr)C3CC4C(=CCOC5CC(=O)N2C1C54)CN3C(=O)Cc1ccccc1` (stereo not given): the growth inhibition in test [1] was 27.8%; in test [2], -11.9%; in test [3], -3.45%; in test [4], 7.4%; in test [5], 4.75%; in test [6], 3.7%.

As to `O=S(=O)(c1ccccc1)N1CCN(S(=O)(=O)c2ccccc2)c2ccccc21`, the growth inhibition is 58.9% in test [1]; 23.9% in test [2]; -3.75% in test [3]; 3.9% in test [4]; 43.6% in test [5]; 53.9% in test [6].

On to `CC12OC(=O)C(C#N)C1(C)C1C(=O)CCCC12` (stereo not given), for which the growth inhibition in test [1] is -2.8%; in test [2], -7.55%; in test [3] it was 7.4%; in test [4], 1.9%; in test [5], -0.3%; in test [6], -8.55%.

As for `C[N+]1=C(/C=C/c2ccnc3c(O)cccc23)C(C)(C)c2ccccc21`, the growth inhibition in test [1] was 10%; in test [2] it was 11.2%; in test [3], 2.45%; in test [4], -60.4%; in test [5], -6.4%; in test [6], 8.65%.

`c1ccc(C2(c3ccccc3)CCc3ccccc3O2)cc1`: the growth inhibition was 27.5% in test [1]; 15.6% in test [2]; 4.7% in test [3]; -40.5% in test [4]; -9.6% in test [5]; 31.9% in test [6].

On to `Oc1ccc2ccc(O)cc2c1`, for which the growth inhibition in test [1] was 21.4%; in test [2], 21.6%; in test [3] it was 10.4%; in test [4], 12.2%; in test [5], 11.8%; in test [6], 5.4%.

For `Cc1ccnc2[nH]c(-c3cccc(Cl)c3)cc(=O)c12`, the growth inhibition in test [1] was -23.4%; in test [2] it was -18.6%; in test [3], -41%; in test [4], -33%; in test [5], -24.8%; in test [6], -58.5%.

On to `O=C(Nc1nccs1)c1cc(C2=CC=CC([N+](=O)[O-])C=C2)nc(=S)[nH]1` (stereo not given), for which the growth inhibition in test [1] was -12.9%; in test [2] it was -18.5%; in test [3], -23.8%; in test [4] it was -8.45%; in test [5], -8.65%; in test [6], -7.6%.

`CN(C)C(=S)/N=C1\SCS(=O)(=O)N1C`: the growth inhibition in test [1] is 14.2%; in test [2], 6.55%; in test [3], -6%; in test [4], 7.7%; in test [5] it was -6.6%; in test [6] it was 9.15%.

On to `COC(=O)c1cc2cc3ccccc3cc2cc1C(=O)OC`, for which the growth inhibition is 1.7% in test [1]; 14.4% in test [2]; 11.8% in test [3]; -13.4% in test [4]; -26.1% in test [5]; -8.8% in test [6].

With `CN1C(=O)C(O)CC1c1ccccc1C(F)(F)F` (stereo not given), the growth inhibition in test [1] is 11.7%; in test [2], 4.2%; in test [3], 31.2%; in test [4], 17.9%; in test [5], 5.05%; in test [6], -30.6%.

`COc1cc(NS(=O)(=O)c2ccc(N)cc2)c2ncccc2c1`: the growth inhibition in test [1] was 1.2%; in test [2], 22.8%; in test [3], 8.8%; in test [4], -17.1%; in test [5], 4.5%; in test [6], 2.95%.

For `Cc1ccccc1NC(=O)c1ccc(C(=O)Nc2ccccc2C)cc1`, the growth inhibition in test [1] is 11%; in test [2], -10.8%; in test [3], 9.2%; in test [4] it was 7.8%; in test [5], 1.05%; in test [6], 35.9%.

As for `COc1ccc(N2C(=O)C3c4[nH]c5cccc(C)c5c4C4CCC(C(C)(C)C)CC4C3C2=O)cc1` (stereo not given), the growth inhibition is 8.75% in test [1]; -21.1% in test [2]; -5.75% in test [3]; -10.6% in test [4]; 2.8% in test [5]; 6% in test [6].

For the compound `CCCCCC(=O)OCC(Br)CBr` (stereo not given), the growth inhibition is -7.6% in test [1]; -10.6% in test [2]; 22.5% in test [3]; -23.1% in test [4]; 40.5% in test [5]; 1.1% in test [6].

Consider `N#CCSc1c(-c2ccccc2)c(=O)n(-c2ccccc2)c(=S)n1-c1ccccc1`, for which the growth inhibition in test [1] was 20.7%; in test [2] it was -17.9%; in test [3] it was -2.3%; in test [4] it was -16.8%; in test [5] it was -20.6%; in test [6], -0.65%.
